# Source: article PMC7862700, “An all-to-all approach to the identification of sequence-specific readers for epigenetic DNA modifications on cytosine”
# Legend:
# Experiment in all cases: DAPPL (digital affinity profiling via proximity ligation, sequencing); 10 mM Tris-HCl pH 7.5, 50 mM NaCl, 1 mM DTT, 4% glycerol, room temperature, 30 min; GST-TFs on glutathione beads, 16-mer random dsDNA library, 0.1% formaldehyde crosslink after washing; high values mean tight binding
# [1] = biological target: T1, FEV (Homo sapiens, UniProt Q99581 1-238); conditions: protein: recombinant; tags: N-terminal GST; dsDNA, one strand shown
# T1 sequence: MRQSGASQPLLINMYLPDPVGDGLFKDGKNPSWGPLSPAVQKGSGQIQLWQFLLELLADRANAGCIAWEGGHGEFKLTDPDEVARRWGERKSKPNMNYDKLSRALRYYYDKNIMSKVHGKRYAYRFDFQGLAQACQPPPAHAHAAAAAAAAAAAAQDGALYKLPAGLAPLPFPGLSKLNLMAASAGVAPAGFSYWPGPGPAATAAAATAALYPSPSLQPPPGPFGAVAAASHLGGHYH
# In short: (§1)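 Binding signal is each hexamer's read frequency for a factor divided by its frequency in the tag-only sample. The factors were GST-fused human transcription factors from yeast, captured on glutathione beads, DNA-barcoded and pooled with that sample. Pools were incubated with 200 nmole of a random double-stranded 16-mer DNA library in Tris/NaCl/DTT/glycerol buffer at room temperature for 30 min, then washed, crosslinked with 0.1% formaldehyde, proximity-ligated with BsaI/T4 ligase (1 h, 37 °C), PCR-amplified and sequenced on an Illumina NextSeq500.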
# [2] = biological target: ETV5 (Homo sapiens, UniProt P41161 1-510); conditions: protein: recombinant; tags: N-terminal GST; dsDNA, one strand shown
# In short: as §1
# [3] = biological target: HSF1 (Homo sapiens, UniProt Q00613 1-529); conditions: protein: recombinant; tags: N-terminal GST; chain copies: 3; dsDNA, one strand shown
# In short: as §1
# [4] = biological target: T2, SPIC (Homo sapiens, UniProt Q8N5J4 1-248); conditions: protein: recombinant; tags: N-terminal GST; dsDNA, one strand shown
# T2 sequence: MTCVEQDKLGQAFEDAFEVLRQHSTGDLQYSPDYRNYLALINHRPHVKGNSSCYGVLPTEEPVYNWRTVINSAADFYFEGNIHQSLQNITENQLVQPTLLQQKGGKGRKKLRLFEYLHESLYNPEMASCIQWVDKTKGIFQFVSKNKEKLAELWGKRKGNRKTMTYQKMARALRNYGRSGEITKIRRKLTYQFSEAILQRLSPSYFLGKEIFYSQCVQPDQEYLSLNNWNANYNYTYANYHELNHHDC
# In short: as §1
# [5] = biological target: ELF4 (Homo sapiens, UniProt Q99607 1-663); conditions: protein: recombinant; tags: N-terminal GST; dsDNA, one strand shown
# In short: as §1
# [6] = biological target: T3, ELK4 (Homo sapiens, UniProt P28324-2 1-405); conditions: protein: recombinant; tags: N-terminal GST; dsDNA, one strand shown
# T3 sequence: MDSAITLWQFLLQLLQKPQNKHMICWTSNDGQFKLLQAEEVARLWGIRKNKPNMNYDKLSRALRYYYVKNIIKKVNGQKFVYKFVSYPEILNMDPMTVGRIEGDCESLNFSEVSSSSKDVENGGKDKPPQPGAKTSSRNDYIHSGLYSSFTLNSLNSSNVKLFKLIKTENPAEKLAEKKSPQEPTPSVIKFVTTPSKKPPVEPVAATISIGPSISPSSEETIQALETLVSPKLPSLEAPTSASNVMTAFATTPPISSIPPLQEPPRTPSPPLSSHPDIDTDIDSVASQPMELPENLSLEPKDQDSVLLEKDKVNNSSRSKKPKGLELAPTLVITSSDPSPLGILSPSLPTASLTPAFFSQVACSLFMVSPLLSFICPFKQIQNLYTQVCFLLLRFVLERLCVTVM
# In short: as §1
# [7] = biological target: T4, ETV2 (Homo sapiens, UniProt O00321 1-342); conditions: protein: recombinant; tags: N-terminal GST; dsDNA, one strand shown
# T4 sequence: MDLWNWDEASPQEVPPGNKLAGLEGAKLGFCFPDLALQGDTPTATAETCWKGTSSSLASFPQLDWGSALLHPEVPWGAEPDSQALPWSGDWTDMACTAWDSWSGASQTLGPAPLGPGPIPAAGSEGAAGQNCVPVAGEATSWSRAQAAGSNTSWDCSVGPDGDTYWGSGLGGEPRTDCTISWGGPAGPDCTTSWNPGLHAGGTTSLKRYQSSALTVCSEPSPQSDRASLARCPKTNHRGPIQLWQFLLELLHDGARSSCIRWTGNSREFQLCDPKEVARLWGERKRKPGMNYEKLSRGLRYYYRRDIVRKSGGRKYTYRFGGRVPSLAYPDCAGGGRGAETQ
# In short: as §1
# [8] = biological target: T5, ELF3 (Homo sapiens, UniProt P78545 1-371); conditions: protein: recombinant; tags: N-terminal GST; dsDNA, one strand shown
# T5 sequence: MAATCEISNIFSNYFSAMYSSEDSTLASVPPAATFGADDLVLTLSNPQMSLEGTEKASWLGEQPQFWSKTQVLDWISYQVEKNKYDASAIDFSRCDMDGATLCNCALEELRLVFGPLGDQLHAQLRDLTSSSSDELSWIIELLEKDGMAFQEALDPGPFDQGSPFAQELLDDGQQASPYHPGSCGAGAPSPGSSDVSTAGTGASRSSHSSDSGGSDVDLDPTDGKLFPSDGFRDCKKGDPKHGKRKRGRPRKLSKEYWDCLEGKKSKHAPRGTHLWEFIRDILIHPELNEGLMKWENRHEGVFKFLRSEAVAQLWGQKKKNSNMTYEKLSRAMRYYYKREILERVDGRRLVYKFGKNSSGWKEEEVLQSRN
# In short: as §1
# [9] = biological target: CRX (Homo sapiens, UniProt O43186 1-299); conditions: protein: recombinant; tags: N-terminal GST; dsDNA, one strand shown
# In short: as §1
# [10] = biological target: ETV1 (Homo sapiens, UniProt P50549 1-477); conditions: protein: recombinant; tags: N-terminal GST; dsDNA, one strand shown
# In short: as §1
# [11] = biological target: T6, ERF (Homo sapiens, UniProt P50548 1-548); conditions: protein: recombinant; tags: N-terminal GST; dsDNA, one strand shown
# T6 sequence: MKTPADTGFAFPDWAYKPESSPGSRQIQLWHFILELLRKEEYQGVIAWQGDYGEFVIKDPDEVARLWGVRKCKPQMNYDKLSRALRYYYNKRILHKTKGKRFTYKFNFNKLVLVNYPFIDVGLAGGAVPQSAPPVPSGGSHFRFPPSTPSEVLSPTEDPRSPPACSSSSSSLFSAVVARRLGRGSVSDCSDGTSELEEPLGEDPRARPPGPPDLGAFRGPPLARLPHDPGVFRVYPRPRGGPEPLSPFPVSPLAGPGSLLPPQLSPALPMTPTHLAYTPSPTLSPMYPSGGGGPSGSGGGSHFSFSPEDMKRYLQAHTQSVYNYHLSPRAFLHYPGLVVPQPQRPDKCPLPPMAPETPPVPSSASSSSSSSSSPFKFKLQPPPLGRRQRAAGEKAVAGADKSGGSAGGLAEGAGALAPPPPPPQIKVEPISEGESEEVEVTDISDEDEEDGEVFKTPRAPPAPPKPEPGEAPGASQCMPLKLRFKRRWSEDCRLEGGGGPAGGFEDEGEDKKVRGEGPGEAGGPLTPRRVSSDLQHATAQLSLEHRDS
# In short: as §1
# [12] = biological target: T7, ETV3L (Homo sapiens, UniProt Q6ZN32 1-361); conditions: protein: recombinant; tags: N-terminal GST; dsDNA, one strand shown
# T7 sequence: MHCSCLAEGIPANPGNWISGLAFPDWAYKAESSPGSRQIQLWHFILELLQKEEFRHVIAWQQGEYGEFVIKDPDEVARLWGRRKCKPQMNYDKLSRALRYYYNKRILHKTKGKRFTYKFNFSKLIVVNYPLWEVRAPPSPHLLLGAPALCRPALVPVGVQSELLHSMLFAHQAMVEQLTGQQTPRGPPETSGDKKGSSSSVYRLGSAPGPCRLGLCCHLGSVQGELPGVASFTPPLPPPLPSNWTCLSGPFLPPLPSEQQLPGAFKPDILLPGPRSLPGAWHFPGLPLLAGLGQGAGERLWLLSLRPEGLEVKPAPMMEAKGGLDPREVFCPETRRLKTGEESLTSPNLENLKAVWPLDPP
# In short: as §1
# [13] = biological target: T8, ETS2 (Homo sapiens, UniProt P15036 1-469); conditions: protein: recombinant; tags: N-terminal GST; dsDNA, one strand shown
# T8 sequence: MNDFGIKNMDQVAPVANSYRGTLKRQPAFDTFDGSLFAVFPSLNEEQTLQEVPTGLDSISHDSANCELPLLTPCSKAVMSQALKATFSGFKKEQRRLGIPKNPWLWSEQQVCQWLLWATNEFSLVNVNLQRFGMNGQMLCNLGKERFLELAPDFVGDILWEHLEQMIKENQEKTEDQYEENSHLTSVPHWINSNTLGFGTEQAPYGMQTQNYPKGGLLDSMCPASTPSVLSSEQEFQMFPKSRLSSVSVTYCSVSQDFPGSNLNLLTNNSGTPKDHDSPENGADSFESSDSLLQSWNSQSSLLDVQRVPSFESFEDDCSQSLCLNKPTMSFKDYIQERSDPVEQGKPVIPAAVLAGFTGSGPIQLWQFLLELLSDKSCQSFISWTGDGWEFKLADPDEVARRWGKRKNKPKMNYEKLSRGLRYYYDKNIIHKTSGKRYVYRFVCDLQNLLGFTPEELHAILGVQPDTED
# In short: as §1
# [14] = biological target: T9, SPDEF (Homo sapiens, UniProt O95238 1-335); conditions: protein: recombinant; tags: N-terminal GST; dsDNA, one strand shown
# T9 sequence: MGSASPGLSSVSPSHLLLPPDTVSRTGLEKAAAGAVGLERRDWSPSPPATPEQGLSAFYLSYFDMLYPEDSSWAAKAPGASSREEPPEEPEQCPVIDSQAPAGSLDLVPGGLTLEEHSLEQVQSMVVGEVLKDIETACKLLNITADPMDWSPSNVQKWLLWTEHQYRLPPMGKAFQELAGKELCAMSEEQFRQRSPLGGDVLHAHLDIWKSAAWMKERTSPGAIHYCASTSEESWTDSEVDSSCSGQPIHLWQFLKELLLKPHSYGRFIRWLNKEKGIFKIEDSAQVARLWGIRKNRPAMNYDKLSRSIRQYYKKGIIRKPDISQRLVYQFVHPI
# In short: as §1
# [15] = biological target: T10, ETV7 (Homo sapiens, UniProt Q9Y603 1-341); conditions: protein: recombinant; tags: N-terminal GST; dsDNA, one strand shown
# T10 sequence: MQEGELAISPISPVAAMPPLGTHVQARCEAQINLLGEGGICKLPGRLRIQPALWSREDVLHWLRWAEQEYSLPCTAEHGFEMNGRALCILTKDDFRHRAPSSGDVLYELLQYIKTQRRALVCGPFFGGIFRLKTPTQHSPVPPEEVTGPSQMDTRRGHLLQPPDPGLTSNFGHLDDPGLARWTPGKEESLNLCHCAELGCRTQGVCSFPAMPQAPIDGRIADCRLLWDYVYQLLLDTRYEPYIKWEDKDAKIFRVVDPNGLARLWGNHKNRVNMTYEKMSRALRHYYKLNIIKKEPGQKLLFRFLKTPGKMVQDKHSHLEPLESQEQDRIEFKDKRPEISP
# In short: as §1
# [16] = biological target: T11, ELF5 (Homo sapiens, UniProt Q9UKW6-2 1-255); conditions: protein: recombinant; tags: N-terminal GST; dsDNA, one strand shown
# T11 sequence: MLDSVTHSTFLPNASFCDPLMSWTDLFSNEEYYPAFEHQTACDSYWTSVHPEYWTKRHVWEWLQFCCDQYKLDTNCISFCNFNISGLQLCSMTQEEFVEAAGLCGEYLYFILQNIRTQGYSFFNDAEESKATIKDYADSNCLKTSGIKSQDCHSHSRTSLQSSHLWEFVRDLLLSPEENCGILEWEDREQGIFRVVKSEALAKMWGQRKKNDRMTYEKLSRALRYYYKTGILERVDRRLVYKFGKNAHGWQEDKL
# In short: as §1
# [17] = biological target: T12, ETV3 (Homo sapiens, UniProt P41162-2 1-143); conditions: protein: recombinant; tags: N-terminal GST; dsDNA, one strand shown
# T12 sequence: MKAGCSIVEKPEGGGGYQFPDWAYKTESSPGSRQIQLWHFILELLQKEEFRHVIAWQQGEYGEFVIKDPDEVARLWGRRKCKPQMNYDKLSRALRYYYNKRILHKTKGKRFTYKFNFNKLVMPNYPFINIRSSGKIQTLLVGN
# In short: as §1
# [18] = biological target: ETV6 (Homo sapiens, UniProt P41212 1-452); conditions: protein: recombinant; tags: N-terminal GST; dsDNA, one strand shown
# In short: as §1
# Sequence of CRX (O43186 whole entry): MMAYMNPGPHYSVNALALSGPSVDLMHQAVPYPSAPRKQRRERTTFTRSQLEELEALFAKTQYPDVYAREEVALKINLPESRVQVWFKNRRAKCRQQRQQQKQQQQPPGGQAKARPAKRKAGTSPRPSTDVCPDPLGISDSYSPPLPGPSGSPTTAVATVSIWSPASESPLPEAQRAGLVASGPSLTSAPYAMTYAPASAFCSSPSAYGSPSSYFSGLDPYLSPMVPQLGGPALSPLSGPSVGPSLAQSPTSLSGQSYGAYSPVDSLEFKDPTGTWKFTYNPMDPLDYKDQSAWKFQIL
# Sequence of ETV5 (P41161 whole entry): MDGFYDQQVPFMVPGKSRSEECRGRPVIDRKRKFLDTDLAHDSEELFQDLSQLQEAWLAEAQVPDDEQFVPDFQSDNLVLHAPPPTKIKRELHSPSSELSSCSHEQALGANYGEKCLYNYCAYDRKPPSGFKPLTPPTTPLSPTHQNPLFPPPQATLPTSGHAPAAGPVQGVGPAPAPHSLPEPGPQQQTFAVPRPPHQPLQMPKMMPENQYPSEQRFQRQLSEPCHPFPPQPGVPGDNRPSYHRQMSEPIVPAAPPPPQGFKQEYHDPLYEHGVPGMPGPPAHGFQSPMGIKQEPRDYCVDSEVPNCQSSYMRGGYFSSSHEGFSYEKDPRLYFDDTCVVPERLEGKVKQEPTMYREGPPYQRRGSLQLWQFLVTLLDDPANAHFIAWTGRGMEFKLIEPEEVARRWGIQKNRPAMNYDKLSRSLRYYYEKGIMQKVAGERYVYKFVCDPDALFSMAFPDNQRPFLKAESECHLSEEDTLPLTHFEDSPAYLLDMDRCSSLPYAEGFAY
# Sequence of ELF4 (Q99607 whole entry): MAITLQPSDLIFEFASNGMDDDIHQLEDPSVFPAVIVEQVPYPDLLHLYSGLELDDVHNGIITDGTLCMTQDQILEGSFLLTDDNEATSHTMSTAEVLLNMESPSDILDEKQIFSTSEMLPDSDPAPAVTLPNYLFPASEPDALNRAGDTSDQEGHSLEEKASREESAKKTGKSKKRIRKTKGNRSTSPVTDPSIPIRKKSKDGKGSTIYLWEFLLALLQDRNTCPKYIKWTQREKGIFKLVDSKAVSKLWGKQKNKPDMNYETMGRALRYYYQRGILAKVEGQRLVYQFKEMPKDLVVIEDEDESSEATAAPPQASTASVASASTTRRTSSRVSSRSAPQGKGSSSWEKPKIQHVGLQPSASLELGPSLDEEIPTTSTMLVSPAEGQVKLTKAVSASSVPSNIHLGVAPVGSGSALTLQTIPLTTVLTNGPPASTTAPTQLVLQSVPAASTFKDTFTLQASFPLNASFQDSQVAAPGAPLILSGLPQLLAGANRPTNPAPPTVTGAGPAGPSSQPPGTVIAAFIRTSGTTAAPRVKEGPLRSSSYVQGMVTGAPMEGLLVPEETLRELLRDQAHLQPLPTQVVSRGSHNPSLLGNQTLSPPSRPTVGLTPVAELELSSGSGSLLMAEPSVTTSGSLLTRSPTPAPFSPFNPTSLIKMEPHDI
# Sequence of HSF1 (Q00613 whole entry): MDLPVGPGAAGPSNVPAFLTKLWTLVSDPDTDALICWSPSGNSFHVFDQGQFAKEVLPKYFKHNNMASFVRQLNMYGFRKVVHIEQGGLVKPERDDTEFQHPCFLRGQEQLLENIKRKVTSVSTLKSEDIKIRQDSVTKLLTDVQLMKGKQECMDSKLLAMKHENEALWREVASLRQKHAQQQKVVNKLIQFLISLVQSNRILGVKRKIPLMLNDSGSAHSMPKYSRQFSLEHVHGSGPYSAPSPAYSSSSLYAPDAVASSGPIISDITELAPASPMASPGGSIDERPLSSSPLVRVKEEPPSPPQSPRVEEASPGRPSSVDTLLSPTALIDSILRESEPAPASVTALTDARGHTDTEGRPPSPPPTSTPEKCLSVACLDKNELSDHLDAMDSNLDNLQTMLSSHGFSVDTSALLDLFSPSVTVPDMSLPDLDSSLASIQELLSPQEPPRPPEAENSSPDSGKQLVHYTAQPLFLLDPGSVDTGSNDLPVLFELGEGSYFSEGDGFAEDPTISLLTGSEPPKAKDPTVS
# Sequence of ETV6 (P41212 whole entry): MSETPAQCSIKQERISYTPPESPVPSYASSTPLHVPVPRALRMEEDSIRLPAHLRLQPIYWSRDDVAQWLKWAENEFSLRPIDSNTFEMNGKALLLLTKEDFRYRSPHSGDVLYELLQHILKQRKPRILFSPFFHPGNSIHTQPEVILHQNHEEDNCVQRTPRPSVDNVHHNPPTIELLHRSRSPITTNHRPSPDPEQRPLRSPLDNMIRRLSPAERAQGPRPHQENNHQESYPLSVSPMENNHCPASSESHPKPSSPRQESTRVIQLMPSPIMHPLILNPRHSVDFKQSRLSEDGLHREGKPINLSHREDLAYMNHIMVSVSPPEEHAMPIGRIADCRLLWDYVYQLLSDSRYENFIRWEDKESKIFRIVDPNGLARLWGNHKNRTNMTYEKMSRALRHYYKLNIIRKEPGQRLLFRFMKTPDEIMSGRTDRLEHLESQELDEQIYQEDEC
# Sequence of ETV1 (P50549 whole entry): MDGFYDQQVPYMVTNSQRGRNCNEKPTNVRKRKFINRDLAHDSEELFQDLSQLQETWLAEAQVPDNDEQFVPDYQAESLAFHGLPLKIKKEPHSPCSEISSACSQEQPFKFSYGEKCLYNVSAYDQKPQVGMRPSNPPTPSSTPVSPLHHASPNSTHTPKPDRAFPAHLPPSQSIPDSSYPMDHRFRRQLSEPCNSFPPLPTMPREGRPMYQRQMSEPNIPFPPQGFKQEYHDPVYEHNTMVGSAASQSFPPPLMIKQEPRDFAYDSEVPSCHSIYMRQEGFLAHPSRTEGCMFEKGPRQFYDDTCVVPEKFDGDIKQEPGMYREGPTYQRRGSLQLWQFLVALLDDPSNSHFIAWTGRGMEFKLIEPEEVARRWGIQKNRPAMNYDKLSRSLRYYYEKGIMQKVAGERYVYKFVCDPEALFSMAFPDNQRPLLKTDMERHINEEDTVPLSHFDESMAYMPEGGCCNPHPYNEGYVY
sequence,measurement,setting,value
CGCTTA,binding signal,[1],"1.2 fold enrichment (6-mer frequency, TF over GST control)"
same,binding signal,[2],"1.29 fold enrichment (6-mer frequency, TF over GST control)"
same,binding signal,[3],"1.53 fold enrichment (6-mer frequency, TF over GST control)"
same,binding signal,[4],"1.22 fold enrichment (6-mer frequency, TF over GST control)"
same,binding signal,[5],"1.29 fold enrichment (6-mer frequency, TF over GST control)"
same,binding signal,[6],"1.32 fold enrichment (6-mer frequency, TF over GST control)"
same,binding signal,[7],"1.1 fold enrichment (6-mer frequency, TF over GST control)"
same,binding signal,[8],"1.29 fold enrichment (6-mer frequency, TF over GST control)"
same,binding signal,[9],"2.11 fold enrichment (6-mer frequency, TF over GST control)"
same,binding signal,[10],"1.24 fold enrichment (6-mer frequency, TF over GST control)"
same,binding signal,[11],"1.31 fold enrichment (6-mer frequency, TF over GST control)"
same,binding signal,[12],"1.3 fold enrichment (6-mer frequency, TF over GST control)"
same,binding signal,[13],"1.25 fold enrichment (6-mer frequency, TF over GST control)"
same,binding signal,[14],"1.3 fold enrichment (6-mer frequency, TF over GST control)"
same,binding signal,[15],"1.31 fold enrichment (6-mer frequency, TF over GST control)"
same,binding signal,[16],"1.19 fold enrichment (6-mer frequency, TF over GST control)"
same,binding signal,[17],"1.34 fold enrichment (6-mer frequency, TF over GST control)"
same,binding signal,[18],"1.11 fold enrichment (6-mer frequency, TF over GST control)"
